Laboratory results: the supplement of paper PMC10849652
Targets with a hit are over-represented here; the source holds about 7,900 in all. About 0.6% of all pairs of compound and target were hits.

What was measured:
Assay in all cases: log2 fold change, soluble protein after heating vs DMSO (PISA); higher = thermal stabilisation; K562 cells, 10 uM, 30 min; active = over 0.2 and 3.5 SD of the protein, either way, in both replicates (recomputed)
[1] = compound: NC(=O)Nc1cc(-c2cccc(F)c2)sc1C(=O)N[C@H]1CCCNC1
Summary of the method: (§1)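 Values are thermal stability changes relative to control samples and are taken from duplicates. They are stated as log2 fold changes. Before quantification by TMTpro 16plex LC-MS/MS with equalised channel sums, K562 cells at 2×10^6 cells/mL were treated with 10 μM compound for 30 min, heated in aliquots for 3 min across 48°C-58°C, pooled, extracted in PBS with 0.5% NP-40 at 4°C, and centrifuged at 21,000xg for 90 min to give the soluble supernatant.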

[2] = compound: NC(=O)c1cnc(N[C@@H]2CCCC[C@@H]2N)nc1Nc1cccc(-n2nccn2)c1
Summary of the method: as §1

[3] = compound: NC1(c2ccc(-c3nc4ccn5c(=O)[nH]nc5c4cc3-c3ccccc3)cc2)CCC1
Summary of the method: as §1

[4] = compound: NCC(=O)Nc1ccc(-n2nc(C(F)(F)F)cc2-c2ccc3c(ccc4ccccc43)c2)cc1
Summary of the method: as §1

[5] = compound: Nc1ccccc1NC(=O)c1ccc(CNC(=O)OCc2cccnc2)cc1 [entinostat]
Summary of the method: as §1

[6] = compound: O=C(CCCCCCC(=O)Nc1ccccc1)NO [vorinostat]
Summary of the method: as §1

[7] = compound: O=C(CCCCCCNC(=O)c1cnc(N(c2ccccc2)c2ccccc2Cl)nc1)NO [citarinostat]
Summary of the method: as §1

[8] = compound: O=C(O)c1ccc2c(c1)nc(Nc1cccc(Cl)c1)c1ccncc12 [silmitasertib]
Summary of the method: as §1

[9] = compound: O=C1NC(=O)C(c2cnc3ccccn23)=C1c1cn2c3c(cc(F)cc13)CN(C(=O)N1CCCCC1)CC2
Summary of the method: as §1

[10] = compound: c1cc(OCCN2CCCCC2)cc(-c2n[nH]c3ccc(-c4nnc[nH]4)cc23)c1
Summary of the method: as §1

Measured: log2 fold change

SMPD4 isoform 4 (UniProt Q9NXE4)
UniProt Q9NXE4, sequence (Q9NXE4 whole entry, looked up): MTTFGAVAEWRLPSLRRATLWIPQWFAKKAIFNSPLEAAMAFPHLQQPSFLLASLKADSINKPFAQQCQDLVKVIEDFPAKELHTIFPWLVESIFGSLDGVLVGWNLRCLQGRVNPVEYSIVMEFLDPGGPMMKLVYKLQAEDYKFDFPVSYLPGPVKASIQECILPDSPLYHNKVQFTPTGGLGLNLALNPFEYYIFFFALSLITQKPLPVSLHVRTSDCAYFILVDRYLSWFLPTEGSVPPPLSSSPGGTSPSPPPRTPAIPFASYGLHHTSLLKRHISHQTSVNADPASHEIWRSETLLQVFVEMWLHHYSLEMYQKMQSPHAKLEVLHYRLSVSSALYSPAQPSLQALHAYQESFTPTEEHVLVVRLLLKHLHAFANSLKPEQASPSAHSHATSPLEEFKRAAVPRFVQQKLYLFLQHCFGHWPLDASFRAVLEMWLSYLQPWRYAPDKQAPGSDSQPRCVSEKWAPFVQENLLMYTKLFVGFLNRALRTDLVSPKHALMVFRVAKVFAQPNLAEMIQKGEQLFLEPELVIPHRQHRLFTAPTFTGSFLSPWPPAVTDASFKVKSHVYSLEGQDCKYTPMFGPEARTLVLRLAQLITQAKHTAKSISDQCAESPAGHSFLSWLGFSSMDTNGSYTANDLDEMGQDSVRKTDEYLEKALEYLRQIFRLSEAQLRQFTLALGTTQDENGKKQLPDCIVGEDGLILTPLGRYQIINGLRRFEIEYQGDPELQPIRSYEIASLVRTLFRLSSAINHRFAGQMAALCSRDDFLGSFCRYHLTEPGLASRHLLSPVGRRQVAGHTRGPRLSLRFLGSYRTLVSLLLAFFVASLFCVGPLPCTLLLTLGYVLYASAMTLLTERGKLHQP
inactive: [1] -0.008 | [2] -0.075 | [3] -0.141 | [4] -0.059 | [5] 0.033 | [6] 0.084 | [7] -0.039 | [8] 0.085 | [9] 0.012 | [10] 0.268

TBC1D9B (UniProt Q66K14)
inactive: [1] -0.194 | [2] -0.095 | [3] -0.07 | [4] -0.012 | [5] -0.085 | [6] -0.034 | [7] 0.173 | [8] 0.021 | [9] -0.176 | [10] -0.13

SUN1 isoform 9 (UniProt O94901)
UniProt O94901, sequence (O94901 whole entry, looked up): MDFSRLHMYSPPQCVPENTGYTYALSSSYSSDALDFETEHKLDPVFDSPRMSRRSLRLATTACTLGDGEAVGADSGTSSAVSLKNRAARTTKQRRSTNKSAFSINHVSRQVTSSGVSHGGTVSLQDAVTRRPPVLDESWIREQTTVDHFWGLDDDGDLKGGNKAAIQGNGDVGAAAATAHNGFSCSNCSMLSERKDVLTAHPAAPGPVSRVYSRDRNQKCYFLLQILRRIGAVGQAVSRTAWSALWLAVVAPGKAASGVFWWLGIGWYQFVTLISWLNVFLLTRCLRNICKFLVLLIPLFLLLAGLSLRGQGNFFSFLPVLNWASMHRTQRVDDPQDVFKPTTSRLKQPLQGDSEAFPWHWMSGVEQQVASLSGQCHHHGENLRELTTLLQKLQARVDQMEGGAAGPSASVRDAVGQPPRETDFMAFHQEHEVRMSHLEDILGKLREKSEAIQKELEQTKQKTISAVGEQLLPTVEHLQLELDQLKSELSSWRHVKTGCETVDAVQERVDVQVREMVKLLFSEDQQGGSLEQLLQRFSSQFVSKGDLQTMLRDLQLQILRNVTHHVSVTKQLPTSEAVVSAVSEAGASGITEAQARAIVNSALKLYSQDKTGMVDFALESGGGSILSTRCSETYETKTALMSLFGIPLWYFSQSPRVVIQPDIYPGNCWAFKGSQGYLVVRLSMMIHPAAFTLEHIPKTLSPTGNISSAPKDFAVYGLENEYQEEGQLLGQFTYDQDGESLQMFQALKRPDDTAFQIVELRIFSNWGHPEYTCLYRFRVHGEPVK
inactive: [1] -0.035 | [2] -0.073 | [3] -0.028 | [4] 0.102 | [5] 0.18 | [6] 0.06 | [7] -0.115 | [8] -0.009 | [9] -0.226 | [10] 0.075

SUN2 (UniProt Q9UH99)
inactive: [1] 0.002 | [2] 0.011 | [3] -0.054 | [4] -0.03 | [5] 0.054 | [6] 0.018 | [7] 0.019 | [8] 0.007 | [9] 0.097 | [10] -0.087

TJP2 isoform 7 (UniProt Q9UDY2)
inactive: [1] -0.129 | [2] -0.007 | [3] -0.171 | [4] -0.051 | [5] 0.014 | [6] 0.161 | [7] 0.039 | [8] -0.061 | [9] 0.025 | [10] -0.167

SRPRB (UniProt Q9Y5M8)
inactive: [1] 0.048 | [2] 0.028 | [3] -0.056 | [4] -0.038 | [5] 0.045 | [6] 0.029 | [7] 0.029 | [8] -0.007 | [9] -0.014 | [10] 0.045

SP3 (UniProt Q02447)
UniProt Q02447, sequence (Q02447 whole entry, looked up): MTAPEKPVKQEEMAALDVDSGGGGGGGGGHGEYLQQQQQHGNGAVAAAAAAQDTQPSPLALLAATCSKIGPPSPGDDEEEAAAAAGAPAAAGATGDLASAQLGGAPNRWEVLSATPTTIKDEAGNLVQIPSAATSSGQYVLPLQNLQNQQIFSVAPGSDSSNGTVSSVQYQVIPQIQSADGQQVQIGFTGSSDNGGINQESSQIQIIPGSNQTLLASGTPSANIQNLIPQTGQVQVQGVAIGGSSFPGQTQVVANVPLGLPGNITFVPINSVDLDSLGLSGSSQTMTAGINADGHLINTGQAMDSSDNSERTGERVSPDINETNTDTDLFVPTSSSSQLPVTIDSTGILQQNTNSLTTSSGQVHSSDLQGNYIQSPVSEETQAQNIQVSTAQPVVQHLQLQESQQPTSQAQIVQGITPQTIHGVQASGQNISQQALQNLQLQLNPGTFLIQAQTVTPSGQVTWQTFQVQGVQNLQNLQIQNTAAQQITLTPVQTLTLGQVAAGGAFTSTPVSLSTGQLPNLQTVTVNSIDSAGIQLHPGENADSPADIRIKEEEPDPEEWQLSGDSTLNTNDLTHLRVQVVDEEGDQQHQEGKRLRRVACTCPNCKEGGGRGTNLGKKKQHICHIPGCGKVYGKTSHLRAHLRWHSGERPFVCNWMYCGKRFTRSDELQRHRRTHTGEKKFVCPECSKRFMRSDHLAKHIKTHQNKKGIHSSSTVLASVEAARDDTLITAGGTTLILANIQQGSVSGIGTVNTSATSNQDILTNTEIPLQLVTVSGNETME
inactive: [1] 0.15 | [2] -0.011 | [3] -0.033 | [4] 0.025 | [5] 0.027 | [6] -0.026 | [7] -0.147 | [8] 0.046 | [9] -0.02 | [10] 0.04

SLIRP (UniProt Q9GZT3)
inactive: [1] -0.121 | [2] -0.106 | [3] -0.041 | [4] -0.062 | [5] 0.127 | [6] -0.055 | [7] 0.023 | [8] -0.016 | [9] -0.129 | [10] -0.129

SPCS2 (UniProt Q15005)
UniProt Q15005, sequence (Q15005 whole entry, looked up): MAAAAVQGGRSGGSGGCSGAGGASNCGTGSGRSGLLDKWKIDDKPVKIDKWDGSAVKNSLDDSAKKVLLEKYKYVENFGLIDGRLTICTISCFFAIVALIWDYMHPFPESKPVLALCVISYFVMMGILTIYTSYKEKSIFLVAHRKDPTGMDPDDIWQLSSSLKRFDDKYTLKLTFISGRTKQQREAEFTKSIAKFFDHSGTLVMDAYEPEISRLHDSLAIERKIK
inactive: [1] 0 | [2] -0.002 | [3] -0.072 | [4] 0.143 | [5] 0.016 | [6] 0.024 | [7] 0.224 | [8] -0.001 | [9] -0.021 | [10] 0.23

SRPRA (UniProt P08240)
inactive: [1] -0.03 | [2] 0.017 | [3] -0.049 | [4] -0.045 | [5] 0.02 | [6] 0.033 | [7] 0 | [8] 0.021 | [9] 0.008 | [10] 0.015

SSB (UniProt P05455)
inactive: [1] -0.018 | [2] -0.181 | [3] -0.01 | [4] -0.091 | [5] 0.039 | [6] 0.085 | [7] 0.02 | [8] -0.035 | [9] -0.089 | [10] -0.085

SUPT5H (UniProt O00267)
inactive: [1] -0.031 | [2] -0.049 | [3] -0.129 | [4] -0.095 | [5] 0.029 | [6] 0.043 | [7] 0.074 | [8] 0.038 | [9] -0.115 | [10] -0.028

SREK1 isoform 2 (UniProt Q8WXA9)
inactive: [1] 0.194 | [2] -0.068 | [3] 0.03 | [4] -0.208 | [5] 0.012 | [6] 0.05 | [7] 0.129 | [8] -0.148 | [9] 0.059 | [10] -0.213

TLK2 isoform 2 (UniProt Q86UE8)
inactive: [1] -0.059 | [2] 0.049 | [3] -0.042 | [4] -0.037 | [5] 0.036 | [6] 0.1 | [7] 0.016 | [8] 0.034 | [9] -0.026 | [10] -0.052

SLC25A38 (UniProt Q96DW6)
UniProt Q96DW6, sequence (Q96DW6 whole entry, looked up): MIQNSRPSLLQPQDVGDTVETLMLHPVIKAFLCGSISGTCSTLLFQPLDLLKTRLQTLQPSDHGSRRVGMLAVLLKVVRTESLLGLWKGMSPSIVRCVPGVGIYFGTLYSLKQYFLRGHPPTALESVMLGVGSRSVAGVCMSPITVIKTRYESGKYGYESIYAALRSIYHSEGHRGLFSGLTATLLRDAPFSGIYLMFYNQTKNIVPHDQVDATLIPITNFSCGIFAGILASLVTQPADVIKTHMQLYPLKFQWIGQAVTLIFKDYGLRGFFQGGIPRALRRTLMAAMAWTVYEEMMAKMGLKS
inactive: [1] 0.035 | [2] -0.068 | [3] -0.21 | [4] 0.06 | [5] -0.049 | [6] -0.096 | [7] 0.02 | [8] 0.069 | [9] -0.022 | [10] -0.028

TAMM41 isoform 3 (UniProt Q96BW9)
inactive: [1] 0.001 | [2] -0.052 | [3] -0.148 | [4] -0.059 | [5] 0.022 | [6] 0.023 | [7] 0.013 | [8] -0.004 | [9] -0.125 | [10] -0.043

STK39 (UniProt Q9UEW8)
inactive: [1] -0.064 | [2] 0.034 | [3] -0.146 | [4] -0.028 | [5] 0.069 | [6] 0.063 | [7] 0.051 | [8] 0.003 | [9] 0.003 | [10] -0.072

SUMO1 (UniProt P63165)
UniProt P63165, sequence (P63165 whole entry, looked up): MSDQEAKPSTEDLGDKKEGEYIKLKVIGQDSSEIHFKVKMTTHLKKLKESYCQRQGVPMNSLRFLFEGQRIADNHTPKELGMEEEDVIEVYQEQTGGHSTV
inactive: [1] -0.006 | [2] -0.116 | [3] 0.071 | [4] -0.074 | [5] -0.01 | [6] -0.086 | [7] -0.063 | [8] -0.012 | [9] 0.045 | [10] -0.087

SRSF2 (UniProt Q01130)
inactive: [1] -0.056 | [2] 0.04 | [3] 0.139 | [4] -0.006 | [5] -0.067 | [6] -0.057 | [7] -0.04 | [8] -0.062 | [9] 0.059 | [10] -0.081

SLC25A4 (UniProt P12235)
inactive: [1] -0.012 | [2] -0.035 | [3] -0.056 | [4] -0.006 | [5] -0.019 | [6] -0.12 | [7] -0.021 | [8] 0.009 | [9] -0.025 | [10] -0.002

SLC25A36 (UniProt Q96CQ1)
inactive: [1] 0.131 | [2] 0.035 | [3] 0.015 | [4] -0.123 | [5] 0.036 | [6] 0.003 | [7] 0.063 | [8] 0.106 | [9] 0.027 | [10] 0.028

SULT1A1 (UniProt P50225)
UniProt P50225, sequence (P50225 whole entry, looked up): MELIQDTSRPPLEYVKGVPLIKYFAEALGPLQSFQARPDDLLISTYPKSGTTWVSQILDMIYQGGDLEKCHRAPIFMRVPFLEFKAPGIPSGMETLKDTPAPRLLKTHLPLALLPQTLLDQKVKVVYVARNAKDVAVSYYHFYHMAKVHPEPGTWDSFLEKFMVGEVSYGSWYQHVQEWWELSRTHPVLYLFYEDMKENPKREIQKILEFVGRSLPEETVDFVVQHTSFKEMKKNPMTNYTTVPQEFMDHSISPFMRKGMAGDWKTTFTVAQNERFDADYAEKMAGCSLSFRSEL
inactive: [1] -0.049 | [2] 0.039 | [3] -0.179 | [4] 0.123 | [5] 0.133 | [6] 0.063 | [7] 0.056 | [8] -0.038 | [9] -0.095 | [10] 0.032

TARBP1 (UniProt Q13395)
UniProt Q13395, sequence (Q13395 whole entry, looked up): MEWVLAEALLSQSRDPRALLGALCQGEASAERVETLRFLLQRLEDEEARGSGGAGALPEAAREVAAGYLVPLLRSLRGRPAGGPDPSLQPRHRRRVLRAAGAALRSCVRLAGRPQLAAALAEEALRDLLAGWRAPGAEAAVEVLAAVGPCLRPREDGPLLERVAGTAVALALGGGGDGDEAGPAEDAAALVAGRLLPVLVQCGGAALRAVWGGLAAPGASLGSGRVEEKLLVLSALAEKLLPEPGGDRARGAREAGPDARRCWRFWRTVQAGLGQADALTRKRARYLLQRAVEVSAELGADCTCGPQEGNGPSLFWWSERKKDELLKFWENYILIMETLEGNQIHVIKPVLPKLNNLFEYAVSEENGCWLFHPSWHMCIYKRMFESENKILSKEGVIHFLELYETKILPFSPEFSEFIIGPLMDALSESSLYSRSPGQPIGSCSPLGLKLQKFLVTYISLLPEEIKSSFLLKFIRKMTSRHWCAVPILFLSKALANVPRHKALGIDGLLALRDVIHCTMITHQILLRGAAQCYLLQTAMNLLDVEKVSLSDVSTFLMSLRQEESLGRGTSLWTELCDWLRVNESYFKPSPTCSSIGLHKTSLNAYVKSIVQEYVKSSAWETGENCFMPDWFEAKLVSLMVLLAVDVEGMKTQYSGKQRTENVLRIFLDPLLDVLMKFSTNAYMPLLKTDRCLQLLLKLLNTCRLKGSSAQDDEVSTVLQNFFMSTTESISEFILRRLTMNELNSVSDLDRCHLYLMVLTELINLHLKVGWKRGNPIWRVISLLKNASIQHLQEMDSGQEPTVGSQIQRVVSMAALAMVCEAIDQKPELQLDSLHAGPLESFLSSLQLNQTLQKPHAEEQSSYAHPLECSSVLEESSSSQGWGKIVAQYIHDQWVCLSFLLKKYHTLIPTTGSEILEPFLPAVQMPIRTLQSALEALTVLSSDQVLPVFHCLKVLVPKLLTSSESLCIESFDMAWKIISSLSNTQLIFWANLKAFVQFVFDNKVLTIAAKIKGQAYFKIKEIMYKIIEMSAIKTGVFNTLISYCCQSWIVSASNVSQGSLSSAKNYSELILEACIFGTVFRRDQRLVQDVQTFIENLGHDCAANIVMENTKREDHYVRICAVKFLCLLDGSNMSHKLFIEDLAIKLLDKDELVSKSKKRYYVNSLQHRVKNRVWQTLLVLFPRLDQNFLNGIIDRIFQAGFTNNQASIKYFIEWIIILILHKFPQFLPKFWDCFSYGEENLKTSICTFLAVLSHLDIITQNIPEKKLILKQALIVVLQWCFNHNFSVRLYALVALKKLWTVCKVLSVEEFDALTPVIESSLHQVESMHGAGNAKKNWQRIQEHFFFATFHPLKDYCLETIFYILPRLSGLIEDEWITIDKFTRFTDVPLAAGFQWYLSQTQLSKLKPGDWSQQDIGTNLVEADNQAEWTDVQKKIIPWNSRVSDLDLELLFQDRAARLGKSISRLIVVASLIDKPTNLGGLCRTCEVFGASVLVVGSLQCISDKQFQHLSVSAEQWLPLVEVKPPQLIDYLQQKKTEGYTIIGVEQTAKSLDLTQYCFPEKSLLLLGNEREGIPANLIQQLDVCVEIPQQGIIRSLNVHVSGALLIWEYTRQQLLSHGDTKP
inactive: [1] -0.033 | [2] 0.048 | [3] -0.027 | [4] 0.014 | [5] -0.044 | [6] 0.003 | [7] 0.079 | [8] 0.034 | [9] 0.053 | [10] 0

SRP72 (UniProt O76094)
inactive: [1] -0.088 | [2] -0.054 | [3] -0.082 | [4] -0.128 | [5] 0.069 | [6] 0.103 | [7] 0.095 | [8] 0.042 | [9] 0.105 | [10] -0.129

TBC1D24 (UniProt Q9ULP9)
inactive: [1] 0.047 | [2] -0.038 | [3] -0.091 | [4] -0.002 | [5] 0.029 | [6] 0.291 | [7] 0.016 | [8] -0.135 | [9] -0.082 | [10] -0.096

STXBP5 (UniProt Q5T5C0)
inactive: [1] 0.006 | [2] -0.022 | [3] -0.145 | [4] -0.033 | [5] -0.011 | [6] 0.004 | [7] 0.024 | [8] 0.041 | [9] -0.04 | [10] -0.003

STK4 (UniProt Q13043)
active: [1] 0.248
inactive: [2] -0.031 | [3] -0.1 | [4] 0.006 | [5] -0.041 | [6] 0.011 | [7] 0.064 | [8] -0.015 | [9] -0.031 | [10] -0.122

TBCD (UniProt Q9BTW9)
inactive: [1] 0.003 | [2] -0.057 | [3] -0.146 | [4] -0.03 | [5] 0.03 | [6] -0.013 | [7] 0.028 | [8] 0.039 | [9] -0.001 | [10] -0.063

TANK (UniProt Q92844)
inactive: [1] 0.076 | [2] 0.041 | [3] -0.035 | [4] 0.023 | [5] -0.001 | [6] -0.084 | [7] -0.022 | [8] 0.064 | [9] 0.028 | [10] 0.01

SMARCAD1 isoform 2 (UniProt Q9H4L7)
inactive: [1] -0.109 | [2] -0.043 | [3] -0.187 | [4] -0.072 | [5] 0.057 | [6] 0.045 | [7] 0.037 | [8] 0.03 | [9] -0.187 | [10] 0.088

SPR (UniProt P35270)
active: [3] 0.491
inactive: [1] 0.006 | [2] 0.13 | [4] -0.002 | [5] -0.049 | [6] -0.154 | [7] -0.041 | [8] 0.004 | [9] 0.176 | [10] 0.066
